The results in this text go back to PubChem BioAssay (NCI).

Test systems include SK-MEL-2 melanoma; EKVX NSCLC; SN12C renal; UO-31 renal; TK-10 renal; ACHN renal; CAKI-1 renal; A498 renal; CCRF-CEM leukemia; MOLT-4 leukemia; SR leukemia; RPMI-8226 leukemia; OVCAR-8 ovarian; OVCAR-5 ovarian; OVCAR-4 ovarian; SK-OV-3 ovarian; IGROV1 ovarian; OVCAR-3 ovarian; HS 578T breast; NCI/ADR-RES ovarian.
Common to all, as to assay: NCI-60 one-dose screen, 48 h (100 = growth as untreated, 0 = no growth, -100 = all killed)
Settings in all cases: 10 µM unless noted

About 83,000 compounds went through this panel and 20% of them were active in at least one assay; those are over-represented in the sample as a whole.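 Note: values are percent growth. 100 is the growth of untreated cells, values between 100 and 0 indicate rising inhibition; between -100 and 0 indicates cell death.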 Unmarked numbers belong to inactive results. Active and inactive are the calls of the source. The calls were made as follows: active = growth percent below 10; inactive = the rest.

`Cn1cc(-c2nonc2-c2cn(C)c3ccc(F)cc23)c2cc(F)ccc21`: the growth with SK-MEL-2 melanoma is 30.5%; with EKVX NSCLC it was 67.9%; in the assay with SN12C renal it was 61.6%; in the assay with UO-31 renal it was 68.6%; in the assay with TK-10 renal, 85.9%; with ACHN renal, 70.3%. Further, the growth was 42% in the assay on CAKI-1 renal; 54.2% in the assay on A498 renal; 33.6% in the assay on CCRF-CEM leukemia; 29.1% in the assay with MOLT-4 leukemia; 31.8% with SR leukemia; 81.4% in the assay on RPMI-8226 leukemia. Moreover, the growth is 81.7% with OVCAR-8 ovarian; 92% in the assay with OVCAR-5 ovarian; 79% with OVCAR-4 ovarian; 45.1% in the assay on SK-OV-3 ovarian; 52.5% in the assay with IGROV1 ovarian; 23.4% in the assay with OVCAR-3 ovarian. For the same compound, the growth is 52.2% with HS 578T breast and 30.9% in the assay on NCI/ADR-RES ovarian.
`O=c1nc2oc3ccc4ccccc4c3cc-2s1`: the growth in the assay on SK-MEL-2 melanoma was 31.9%; in the assay with EKVX NSCLC it was 46.1%; with SN12C renal, 41.1%; in the assay with UO-31 renal, 46.9%; in the assay on TK-10 renal, 54.7%; with ACHN renal, 41%. Besides, the growth was 22.1% in the assay with CAKI-1 renal; -1.24% (active) in the assay on A498 renal; 13.7% with CCRF-CEM leukemia; 25.1% with MOLT-4 leukemia; 24.3% in the assay with SR leukemia; 14.7% in the assay on RPMI-8226 leukemia. Moreover, the growth was 29.8% in the assay with OVCAR-8 ovarian; 53.3% with OVCAR-5 ovarian; 62.5% in the assay with OVCAR-4 ovarian; 28.5% in the assay on SK-OV-3 ovarian; 37.2% in the assay with IGROV1 ovarian; 6% (active) in the assay with OVCAR-3 ovarian. For the same compound, the growth in the assay on NCI/ADR-RES ovarian is 91.1%.
For `Cc1ccc2c(C(C[N+](=O)[O-])c3ccco3)c(-c3ccccc3)[nH]c2c1` (centres undefined), the growth in the assay on SK-MEL-2 melanoma was 9.58% (active); with EKVX NSCLC, 39.8%; in the assay on SN12C renal, 39.1%; in the assay with UO-31 renal it was 38.9%; in the assay with TK-10 renal, 64.2%; in the assay with ACHN renal, 30.6%. The growth is 23.8% in the assay on CAKI-1 renal; 12.3% in the assay on A498 renal; 14.4% with CCRF-CEM leukemia; 21% in the assay on MOLT-4 leukemia; 24% with SR leukemia; 27.4% in the assay with RPMI-8226 leukemia. Moreover, the growth is 48.1% in the assay with OVCAR-8 ovarian; 54.9% in the assay with OVCAR-5 ovarian; 64.2% in the assay with OVCAR-4 ovarian; 21.7% in the assay on SK-OV-3 ovarian; 29% in the assay on IGROV1 ovarian; 14.2% in the assay on OVCAR-3 ovarian. Further, the results for the growth in the assay with HS 578T breast and in the assay on NCI/ADR-RES ovarian were 16.2% and 7.41% (active), respectively.
Turning to `O=C1c2cccc3cccc(c23)C(=O)N1CCCCCN1CCN(CCCCCOc2ccc(-c3nc4ccc(N5CCOCC5)cc4[nH]3)cc2)CC1`, the growth is 87.4% with SK-MEL-2 melanoma; 105% in the assay on EKVX NSCLC; 108% in the assay on SN12C renal; 4.03% (active) with UO-31 renal; 106% in the assay with TK-10 renal; 111% in the assay with ACHN renal. Also, the growth in the assay with CAKI-1 renal is 59.4%; with A498 renal, 117%; in the assay on CCRF-CEM leukemia, -17.9% (active); in the assay with MOLT-4 leukemia, -54.4% (active); in the assay with SR leukemia, -44.1% (active); with RPMI-8226 leukemia, -59% (active). Besides, the growth is 10.6% with OVCAR-8 ovarian; 83.2% in the assay on OVCAR-4 ovarian; 135% in the assay with SK-OV-3 ovarian; 44.3% in the assay on IGROV1 ovarian; 105% in the assay on OVCAR-3 ovarian; 107% with HS 578T breast. Moreover, the growth in the assay with NCI/ADR-RES ovarian is 25.9%.
With `COc1ccc(C2CC(c3ccc4ccccc4c3)=NN2/C=C2\SC(=S)N(NC(=O)Cc3ccccc3Nc3c(Cl)cccc3Cl)C2=O)cc1` (centres undefined), the growth in the assay with SK-MEL-2 melanoma is 38.8%; with EKVX NSCLC, 40.2%; in the assay on SN12C renal, 31.7%; with UO-31 renal it was 11.8%; in the assay with TK-10 renal, 48.7%; in the assay on ACHN renal, 47.4%. The growth was 31.5% in the assay on CAKI-1 renal; -0.474% (active) with A498 renal; 6.24% (active) in the assay with CCRF-CEM leukemia; 13.9% in the assay on MOLT-4 leukemia; 20.8% in the assay on SR leukemia; -10.1% (active) with RPMI-8226 leukemia. Also, the growth was 34.6% in the assay on OVCAR-8 ovarian; 56.8% with OVCAR-5 ovarian; 70% in the assay on OVCAR-4 ovarian; 41.9% with SK-OV-3 ovarian; 2.15% (active) in the assay with OVCAR-3 ovarian; 13.3% in the assay with HS 578T breast. In the assay with NCI/ADR-RES ovarian, the growth was 9.39% (active).
Regarding `C#Cc1cccc(NC(=O)c2ccccc2NC(=O)C=C)c1`, the growth with SK-MEL-2 melanoma is 104% [8.25 µM]; in the assay with EKVX NSCLC, 109% [8.25 µM]; in the assay on SN12C renal it was 94% [8.25 µM]; in the assay with UO-31 renal, 85.6% [8.25 µM]; with TK-10 renal, 81.1% [8.25 µM]; in the assay with ACHN renal, 105% [8.25 µM]. In addition, the growth with CAKI-1 renal is 97.3% [8.25 µM]; with A498 renal, 96.8% [8.25 µM]; in the assay on CCRF-CEM leukemia it was 106% [8.25 µM]; in the assay with MOLT-4 leukemia, 102% [8.25 µM]; in the assay on SR leukemia, 101% [8.25 µM]; with RPMI-8226 leukemia, 66.9% [8.25 µM]. Also, the growth with OVCAR-8 ovarian was 91.4% [8.25 µM]; with OVCAR-5 ovarian, 113% [8.25 µM]; with OVCAR-4 ovarian it was 100% [8.25 µM]; in the assay with SK-OV-3 ovarian it was 99.2% [8.25 µM]; in the assay on OVCAR-3 ovarian, 104% [8.25 µM]; in the assay with HS 578T breast, 89.9% [8.25 µM]. Also, in the assay on NCI/ADR-RES ovarian, the growth is 103% [8.25 µM].
Take `O=C(CN(C(=O)Cn1c(=O)n2nnnc2c2ccccc21)c1ccccc1C(F)(F)F)Nc1ccc(C(F)(F)F)cc1`: the growth in the assay with SK-MEL-2 melanoma is 105%; with EKVX NSCLC it was 101%; in the assay on SN12C renal, 100%; in the assay with UO-31 renal it was 81.1%; in the assay with TK-10 renal, 111%; with ACHN renal it was 102%. In addition, the growth in the assay on CAKI-1 renal is 99.2%; in the assay on A498 renal, 116%; with CCRF-CEM leukemia, 107%; in the assay with MOLT-4 leukemia it was 104%; in the assay with SR leukemia, 111%; in the assay on RPMI-8226 leukemia, 103%. The growth in the assay on OVCAR-8 ovarian was 100%; in the assay on OVCAR-5 ovarian it was 106%; in the assay on OVCAR-4 ovarian it was 97.1%; in the assay with SK-OV-3 ovarian, 103%; in the assay with OVCAR-3 ovarian, 110%; in the assay on HS 578T breast, 103%. Further, the growth in the assay with NCI/ADR-RES ovarian was 106%.
Consider `CC(=O)NCC1c2c(n(C)c3c(Cl)c(Cl)ccc23)C(=O)NC1(C)C` (centres undefined), for which the growth with SK-MEL-2 melanoma was 103%; in the assay on EKVX NSCLC it was 90.7%; with SN12C renal, 85.5%; in the assay with UO-31 renal, 84.6%; with TK-10 renal, 89.5%; with ACHN renal, 95.1%. Besides, the growth in the assay with CAKI-1 renal is 77.4%; in the assay with A498 renal, 93%; in the assay with CCRF-CEM leukemia, 107%; in the assay on MOLT-4 leukemia, 84.9%; in the assay with SR leukemia, 75.2%; in the assay with RPMI-8226 leukemia, 100%. Besides, the growth was 91.3% in the assay on OVCAR-8 ovarian; 103% in the assay on OVCAR-4 ovarian; 116% in the assay with SK-OV-3 ovarian; 96.5% with IGROV1 ovarian; 107% with OVCAR-3 ovarian; 104% in the assay with HS 578T breast. Further, the growth in the assay with NCI/ADR-RES ovarian was 88.1%.
